Compound activity deposited in PubChem BioAssay by National Center for Advancing Translational Sciences (NCATS).
The list is not random: actives were taken first. Their share in the collection is about 3.7%.
HepG2 viability: HepG2 cytotoxicity, counter-screen for TGF-b inhibitors | Potency, µM (series often up to 46.1 µM), actives largely listed as cytotoxic | AID 588856 | hit rate 0.76% among 410,000 | HepG2 CAGA-GFP viability, ATP luminescence, 18 h
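CellTiter-Glo luminescence gave cytotoxicity after 18 hours at 37 degrees C. The cells were HepG2 CAGA-GFP in 1% FBS DMEM, stimulated with 500 pg/mL TGF-beta after compound addition. %Activity was normalised to no-cell wells (complete cell-killing) and DMSO (no toxicity), and curves were fitted and classified.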
ATXN2 expr inh: ATXN2 expression inhibition; HEK-293 ATXN2-luciferase reporter, luminescence, 24 h; Potency, µM (highest dose often 57 µM), most hits filed as inhibitors; hit rate 0.72% among 360,000; AID 1745845; note: nearly all actives have a fitted effect of over 55% in size
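qHTS (up to 57 uM final) was run with 24 h compound exposure of reporter cells at 37 °C. Each well was multiplexed: SteadyGlo luminescence measured ATXN2-luciferase expression after a fluorogenic Gly-Phe-AFC viability readout (25 uM final).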
GLP1R inv ag: inverse agonists of human GLP-1 receptor | P43220 | HEK293 GLP-1R CRE-luciferase, luminescence, 24 h; GLP-1R form is constitutively active | hit rate 1.6% among 410,000 | Potency, µM (series often up to 38.3 µM), usual class: inhibitors; note: nearly all actives have a fitted effect of over 55% in size
Target sequence (P43220 whole entry, looked up): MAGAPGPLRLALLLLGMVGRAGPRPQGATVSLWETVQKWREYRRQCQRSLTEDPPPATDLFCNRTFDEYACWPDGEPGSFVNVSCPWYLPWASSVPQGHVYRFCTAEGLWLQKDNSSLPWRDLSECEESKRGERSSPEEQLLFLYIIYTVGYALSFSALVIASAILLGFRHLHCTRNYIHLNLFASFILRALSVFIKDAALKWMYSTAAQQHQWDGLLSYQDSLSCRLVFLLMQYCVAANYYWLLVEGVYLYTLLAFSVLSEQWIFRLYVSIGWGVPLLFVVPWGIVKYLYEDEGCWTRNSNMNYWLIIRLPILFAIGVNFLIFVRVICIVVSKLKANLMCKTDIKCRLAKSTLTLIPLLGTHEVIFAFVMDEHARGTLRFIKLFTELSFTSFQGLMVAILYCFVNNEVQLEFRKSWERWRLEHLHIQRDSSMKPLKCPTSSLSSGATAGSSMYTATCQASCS
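GLP-1R inverse agonism mode: basal reporter luminescence in engineered HEK293 cells measured after one day of compound exposure at 37 deg C, with a 12 min room-temperature detection step.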
GLP1R ag: activates the human GLP-1 receptor; P43220; HEK293 GLP-1R CRE-luciferase, luminescence, 4-6 h; cells express a hypersensitive GLP-1R form; Potency, µM (titrated, usually from 45.6 µM), most hits filed as activators; hit rate 0.007% among 380,000
TGFb inhibitor: blocks TGF-b signaling; hit rate 1.2% among 410,000; HepG2 CAGA-GFP TGF-b/SMAD3 reporter, GFP fluorescence, 18 h; TGF-beta stimulated, 500 pg/mL final; Potency, µM (highest dose often 46.1 µM), hits mostly inhibitors; note: nearly all actives have a fitted effect of over 65% in size
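Per well, imaged GFP fluorescence of HEPG2 CAGA-GFP cells gives the signal; cells get compound, then TGF-beta (500 pg/mL final), 18 h at 37 degrees C; %Activity versus -TGF-beta and +DMSO controls.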
S2 tox: cell viability loss in ATXN counter-screen. S2 cells (HEK-293 line with an ATXN2-luciferase reporter) viability, CellTiter-Fluor protease fluorescence, 24 h. Potency, µM (doses to about 56.7 µM), usual class: cytotoxic. hit rate 0.49% among 400,000. AID 651635; note: nearly all actives have a fitted effect of over 40% in size
Large screens that a line does not name were inactive; ! = not active in a repeat. Calls come from the whole dose curve; as a rule, active = well fitted curve in the direction sought with a large enough effect; inconclusive = small, poorly fitted or top-dose-only effect, or another doubt; inactive = no such curve, though single readings can be large; an effect the other way counts as inactive or inconclusive.

CN(C)CCCN1C(=O)c2cccc3c(Br)ccc(c23)C1=O	ATXN2 expr inh inconclusive, GLP1R inv ag inconclusive, TGFb inhibitor inconclusive (no result: S2 tox)
OC(CNCCNc1ncccc1C(F)(F)F)Cn1ccc2ccccc21 (stereo not given)	HepG2 viability 16µM, GLP1R inv ag 10µM, TGFb inhibitor inconclusive (no result: ATXN2 expr inh)
Fc1ccc(NC(=S)NCCc2ccc(Cl)cc2)cc1	GLP1R inv ag inconclusive, TGFb inhibitor inconclusive
Oc1cccc(-c2c3nc(c(-c4cccc(O)c4)c4ccc([nH]4)c(-c4cccc(O)c4)c4nc(c(-c5cccc(O)c5)c5ccc2[nH]5)CC4)C=C3)c1	S2 tox 7.1µM (no result: HepG2 viability, GLP1R inv ag, TGFb inhibitor)
COc1ccc(/C=C/c2ccccn2)cc1	TGFb inhibitor inconclusive (no result: ATXN2 expr inh, GLP1R inv ag, GLP1R ag, S2 tox)
S=C(NCCC(c1ccccc1)c1ccccc1)Nc1ccc(Cl)cc1	ATXN2 expr inh inconclusive, TGFb inhibitor 20µM, S2 tox inconclusive
CC(Oc1ccccc1)C(=O)N1CCN=C1SCc1cccc(F)c1 (stereo not given)	GLP1R inv ag inconclusive
COCCNC(=O)C1(C)CCCN(C(=O)c2ccccc2)C1 (stereo not given)	none
CCc1ccc(-n2nc(CO)c(C(=O)NC)n2)cc1	TGFb inhibitor inconclusive (no result: ATXN2 expr inh, GLP1R ag, S2 tox)
CCC1CC=CC2C1C(=O)N(Cc1ccccc1)C2c1ccc2ccccc2c1 (stereo not given)	none (no result: ATXN2 expr inh, GLP1R inv ag, GLP1R ag, S2 tox)
Cc1ccccc1CN1CCc2nnc(C(C)NC(=O)c3cc(F)ccc3F)n2CC1 (stereo not given)	none (no result: HepG2 viability, ATXN2 expr inh, GLP1R inv ag, GLP1R ag, TGFb inhibitor)
COc1ccccc1CNC(=O)C1CCCN(c2nnc(-n3c(C)ccc3C)s2)C1 (stereo not given)	TGFb inhibitor inconclusive (no result: GLP1R ag)
O=C(Nc1nc2ccccc2n1CCN1CCOCC1)c1cccc([N+](=O)[O-])c1	ATXN2 expr inh 22µM (no result: HepG2 viability, GLP1R inv ag, GLP1R ag, TGFb inhibitor, S2 tox)
CCN1CCN(S(=O)(=O)c2ccc(Cl)c(C(=O)Nc3ccc(OC(F)F)cc3)c2)CC1	HepG2 viability 8.9µM, GLP1R inv ag inconclusive
CCOC(=O)C1=C(C)N=c2s/c(=C/c3ccco3)c(=O)n2C1c1cccc(OC)c1 (stereo not given)	GLP1R inv ag 11.2µM, S2 tox inconclusive
Cc1cccc(N2CCN(c3ccc(C(=O)O)cc3NC(=O)c3cccc(Cl)c3)CC2C)c1 (stereo not given)	none (no result: GLP1R ag)
c1cc(CN2CCCNCCNCCCNCC2)ccc1CN1CCCNCCNCCCNCC1	none (no result: HepG2 viability, GLP1R inv ag, GLP1R ag, TGFb inhibitor, S2 tox)
Cn1c(=O)c2c(nc(NCc3ccco3)n2C/C=C/c2ccccc2)n(C)c1=O	ATXN2 expr inh inconclusive, TGFb inhibitor 3.98µM, S2 tox inconclusive
O=C(NCCc1ccc(F)cc1)Nc1ccc([N+](=O)[O-])cc1	GLP1R inv ag 3.98µM, TGFb inhibitor inconclusive
CCC(=O)N1CCc2cc(Br)cc(S(=O)(=O)CCC(=O)NCc3ccc(F)cc3)c21	TGFb inhibitor inconclusive, S2 tox inconclusive (no result: GLP1R ag)
CCOc1ccccc1NC(=O)c1nc(S(=O)(=O)Cc2cccc(C)c2)ncc1Cl	TGFb inhibitor inconclusive, S2 tox 31.6µM!
COC(=O)C1=C(C)N(Cc2ccccc2)C(=NCCc2cccnc2)N[C@H]1c1ccc(Br)cc1	HepG2 viability 16µM, ATXN2 expr inh 32µM, GLP1R inv ag inconclusive, TGFb inhibitor inconclusive, S2 tox inconclusive
COc1ccc(-c2csc(N(CCCN(C)C)C(=O)c3cccs3)n2)cc1	HepG2 viability 10µM, S2 tox inconclusive
CC(=O)c1ccc(NC(=O)CSc2ccc3nc(-c4ccccc4)cn3n2)cc1	TGFb inhibitor inconclusive (no result: GLP1R ag)
O=C(NCc1cccc(Cl)c1)c1ccc(S(=O)(=O)Nc2cccc(C(F)(F)F)c2)cc1	HepG2 viability 10µM, GLP1R inv ag inconclusive, TGFb inhibitor inconclusive
Cc1nn(Cc2cccc(F)c2)c(C)c1NC(=O)c1ccc(COc2ccccc2Cl)cc1	ATXN2 expr inh 3.16µM, TGFb inhibitor inconclusive, S2 tox inconclusive
COc1ccc2nc(N=NC3=C(O)CC(C)(C)CC3=O)sc2c1	ATXN2 expr inh inconclusive, GLP1R inv ag inconclusive (no result: S2 tox)
CCS(=O)(=O)c1oc(-c2ccc(F)cc2)nc1S(=O)(=O)c1ccccc1	HepG2 viability 2.5µM, GLP1R inv ag inconclusive (no result: ATXN2 expr inh, GLP1R ag, TGFb inhibitor, S2 tox)
COC(CNC(=O)c1c[nH]c2ccc(S(=O)(=O)N3CCOCC3)cc2c1=O)OC	none
CCOC(=O)N1CCC(NC(=O)c2cnn(-c3ccc(C)cc3)c2-n2cccc2)CC1	none (no result: ATXN2 expr inh, GLP1R ag, S2 tox)
C#CCN(C[C@@H]1[C@@H](OC(=O)NCc2ccco2)[C@@H](OC(=O)NCc2ccco2)Cn2c(=O)ccc(=O)n21)S(=O)(=O)c1ccc(C)cc1	ATXN2 expr inh 14µM, GLP1R inv ag 10µM, TGFb inhibitor inconclusive, S2 tox 25µM
O=C(c1cnsn1)N1CCOc2ccc(CN3CCOCC3)cc2C1	none (no result: HepG2 viability, ATXN2 expr inh, GLP1R inv ag, GLP1R ag, TGFb inhibitor)
Cc1nc(N/N=C/c2ccccn2)sc1C	GLP1R inv ag 2.24µM, TGFb inhibitor inconclusive, S2 tox inconclusive
Nc1nc2c(s1)CCc1c-2cnn1-c1ccccc1	GLP1R ag inconclusive, TGFb inhibitor 18µM, S2 tox inconclusive (no result: ATXN2 expr inh)
COc1cc(-c2cc(C)c3cccc(OC)c3n2)cc2c1OCCN(C(=O)CCn1ccc(C)n1)C2	none (no result: HepG2 viability, ATXN2 expr inh, GLP1R inv ag, GLP1R ag, TGFb inhibitor)
C=CCNC(=O)c1onc(CSc2ccc(F)cc2)c1C(=O)NCC=C	none
C[C@@H](C(=O)NCc1ccco1)N1C(=O)N2CCc3c([nH]c4ccccc34)[C@@]2(C)C1=O	ATXN2 expr inh inconclusive, GLP1R inv ag inconclusive
COc1ccccc1C(CCNCc1ccc(N(C)C)cc1)c1ccc(OC(C)C)cc1 (stereo not given)	GLP1R inv ag inconclusive, TGFb inhibitor inconclusive, S2 tox 31.6µM (no result: ATXN2 expr inh)
Nc1ccc2c(c1)[nH]c(=O)c1ccccc12	none
COc1ccc(NC(=O)CCc2c(C)nc3nc(CNC(=O)OC(C)(C)C)nn3c2C)cc1OC	none (no result: GLP1R ag)
O=C(c1ccccc1)N1N=C(c2cccs2)CC1c1ccccc1O (stereo not given)	GLP1R inv ag 8.91µM, TGFb inhibitor inconclusive (no result: ATXN2 expr inh)
C[N+]1(CC(=O)c2ccc(Cl)c(Cl)c2)CCOCC1	none (no result: ATXN2 expr inh, GLP1R inv ag, GLP1R ag, S2 tox)
Cn1c(=O)[nH]c(=O)c2[nH]c(N(Cc3ccccc3)Cc3ccccc3)nc21	HepG2 viability 13µM, ATXN2 expr inh inconclusive, GLP1R inv ag inconclusive, TGFb inhibitor 11µM, S2 tox inconclusive
COc1cccc(NC(=O)CSc2nnc(NC(=O)NC3CCCCC3)s2)c1	TGFb inhibitor inconclusive (no result: ATXN2 expr inh, GLP1R ag, S2 tox)
Cc1ccc2cc(CNC(C)CO)c(N3CCC(O)CC3)nc2c1 (stereo not given)	none (no result: HepG2 viability, ATXN2 expr inh, GLP1R inv ag, GLP1R ag, TGFb inhibitor)
COC(=O)C1=C(CN2CCc3ccccc32)NC(=O)NC1c1cc(C)ccc1C (stereo not given)	GLP1R inv ag 8.9µM
COc1ccc2oc(=O)cc(CN3CCN(C(=O)c4ccccc4Br)CC3)c2c1	none (no result: ATXN2 expr inh, GLP1R ag, S2 tox)
FC(F)(F)c1ccccc1Cc1c(-c2ccco2)nc2ccc(Cl)cn12	HepG2 viability 6.31µM, GLP1R inv ag inconclusive, TGFb inhibitor inconclusive, S2 tox inconclusive
